# Structures can show the parent of a compound that is named as a salt. ± gives the standard deviation or the standard deviation of the averaged measurements.
# Legend:
# Settings in all cases: 25 µM; exposure: 24-48 hpf
# [1] = system: Danio rerio Tg(wt1b:EGFP) embryo, pronephros; test: glomerular separation, fold change vs DMSO control; higher = glomeruli further apart (abnormal)
# In short: (§1)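 Distances and angles describing the pronephros were computed by a Fiji macro from 16 reference points set manually on maximum projections of dorsal images. These images came from dechorionated Tg(wt1b:EGFP) zebrafish embryos held in agarose-filled 96-well plates after exposure to 25 μM compound in 0.5% DMSO, in HEPES-buffered E3 with 0.003% PTU, from 24 to 48 hpf at 28.5°C. Any value more than 2 SD from the feature mean was excluded. Features are stated as fold change relative to the mean of same-day DMSO-treated embryos.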
# [2] = system: Danio rerio Tg(wt1b:EGFP) embryo, pronephros; test: glomerular width (mean of left and right), fold change vs DMSO control; higher = wider glomerulus
# In short: as §1
# [3] = system: Danio rerio Tg(wt1b:EGFP) embryo, pronephros; test: fraction of imaged embryos annotated as normal kidney; higher = less nephrotoxic; extreme values may be limits of the assay
# In short: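 Embryos of the Tg(wt1b:EGFP) zebrafish line were dechorionated and held in 12-well plates with 25 μM compound in 0.5% DMSO and 5 mM HEPES-buffered E3 containing 0.003% PTU, from 24 to 48 hpf at 28.5°C. Larvae were then anaesthetised with tricaine, set dorsal side up in agarose-filled 96-well plates, and their pronephroi imaged by widefield fluorescence at 470 nm over 10 z-slices. Each value is the fraction of embryos per treatment placed in the normal-kidney category after manual annotation of maximum projections.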
# [4] = system: Danio rerio Tg(wt1b:EGFP) embryo, pronephros; test: pronephric angle neck segment to proximal convoluted tubule (mean of left and right), fold change vs DMSO control; higher = larger pronephric angle
# In short: as §1
Compound,glomerular separation [1],glomerular width [2],fraction of imaged embryos annotated as normal kidney [3],pronephric angle neck segment [4]
CCC[C@@H]1C[C@@H](C(=O)N[C@@H]([C@H]2O[C@H](SC)[C@H](O)[C@@H](O)[C@H]2O)[C@@H](C)O)N(C)C1 [Lincomycin hydrochloride],0.865 ± 0.33,0.984 ± 0.037,0.917,0.9548 ± 0.0043
COc1ccc(-c2cc(=O)c3c(O)cc(O[C@@H]4O[C@H](CO[C@@H]5O[C@@H](C)[C@H](O)[C@@H](O)[C@H]5O)[C@@H](O)[C@H](O)[C@H]4O)cc3o2)cc1O [Diosmin],1.06 ± 0.42,0.996 ± 0.011,0.727,0.974 ± 0.032
CCSc1ccc2c(c1)N(CCCN1CCN(C)CC1)c1ccccc1S2 [Thiethylperazine dimalate],0.677 ± 0.22,1.054 ± 0.0092,0.833,0.9766 ± 0.0079
C=C1c2cccc(O)c2C(=O)C2=C(O)[C@]3(O)C(=O)C(C(N)=O)=C(O)[C@@H](N(C)C)[C@@H]3[C@@H](O)[C@H]12 [Methacycline hydrochloride],0.724 ± 0.4,1.11 ± 0.0095,0.818,0.984 ± 0.018
O=C(O)c1cn(-c2ccc(F)cc2)c2cc(N3CCNCC3)c(F)cc2c1=O [Sarafloxacin],1.17 ± 0.4,1.08 ± 0.039,0.455,1.02 ± 0.013
CN1CCN(c2c(F)cc3c(=O)c(C(=O)O)cn(CCF)c3c2F)CC1 [Fleroxacin],0.566 ± 0.3,0.977 ± 0.049,0.917,1.049 ± 0.0028
CC(C)OC(=O)C(C)(C)Oc1ccc(C(=O)c2ccc(Cl)cc2)cc1 [Fenofibrate],6.84 ± 3.3,0.648 ± 0.076,0,1.801 ± 0.0082
Nc1ccc(C(=O)O)c(O)c1 [4-aminosalicylic acid],0.608 ± 0.17,0.9604 ± 0.008,0.833,0.995 ± 0.018
O=C1O[C@H]([C@@H](O)CO)C(O)=C1O [Ascorbic acid],1.08 ± 0.33,1.01 ± 0.09,0.75,1.03 ± 0.025
CC(=O)OCC1=C(C(=O)O)N2C(=O)[C@@H](NC(=O)Cc3cccs3)[C@H]2SC1 [Cephalothin sodium salt],0.848 ± 0.31,0.923 ± 0.08,1,1.02 ± 0.028
CCN1CCCC1CNC(=O)c1cc(S(=O)(=O)CC)c(N)cc1OC (stereo not given) [Amisulpride],0.971 ± 0.31,1.04 ± 0.042,0.9,0.9586 ± 0.0016
O=C(C1CCCCC1)N1CC(=O)N2CCc3ccccc3C2C1 (stereo not given) [Praziquantel],1.18 ± 0.28,1 ± 0.052,0.545,1.02 ± 0.057
N/C(=N\C(=O)c1nc(Cl)c(N)nc1N)NCc1ccccc1 [Benzamil hydrochloride],0.935 ± 0.43,1.05 ± 0.019,0.917,0.98 ± 0.018
CC1(C)[C@@H](OC(=O)CCC(=O)O)CC[C@]2(C)[C@H]3C(=O)C=C4[C@@H]5C[C@@](C)(C(=O)O)CC[C@]5(C)CC[C@@]4(C)[C@]3(C)CC[C@@H]12 [Carbenoxolone disodium salt],0.718 ± 0.41,1.04 ± 0.031,0.667,0.9894 ± 0.0072
CCCCN1CCCCC1C(=O)Nc1c(C)cccc1C (stereo not given) [Bupivacaine hydrochloride],1.23 ± 0.54,0.946 ± 0.021,0.667,1.01 ± 0.13
CN(C)CC/C=C1\c2ccccc2CSc2ccccc21 [Dosulepin hydrochloride],1.15 ± 0.25,0.981 ± 0.048,0.833,0.995 ± 0.03
Cc1scc2c1N(C(=O)CN1CCN(C)CC1)c1ccccc1NC2=O [Telenzepine dihydrochloride],0.967 ± 0.17,0.937 ± 0.032,1,0.963 ± 0.01
CC(C)(C(=O)c1cccnc1)c1cccnc1 [Metyrapone],0.85 ± 0.27,0.961 ± 0.039,0.9,1.03 ± 0.076
CC(=O)[C@@]1(O)CC[C@H]2[C@@H]3C[C@H](C)C4=CC(=O)C=C[C@]4(C)[C@@]3(F)[C@@H](O)C[C@@]21C [Fluorometholone],1.11 ± 0.27,1.174 ± 0.0086,0.417,0.997 ± 0.035
CN1C(=O)OC(C)(C)C1=O [Trimethadione],0.837 ± 0.27,0.996 ± 0.064,0.75,0.935 ± 0.026
Cc1cccc(Nc2ccncc2S(=O)(=O)NC(=O)NC(C)C)c1 [Torsemide],1.12 ± 0.3,0.95 ± 0.015,1,0.905 ± 0.03
CN(C)C(=N)NC(=N)N [Metformin hydrochloride],0.804 ± 0.19,0.93 ± 0.035,0.833,1.08 ± 0.042
O=C(OCCOCCO)c1ccccc1Nc1cccc(C(F)(F)F)c1 [Etofenamate],3.04 ± 0.95,0.684 ± 0.026,0,1.75 ± 0.018
CCN(CC)CCOC(=O)C(c1ccccc1)c1ccccc1 [Adiphenine hydrochloride],1.14 ± 0.47,0.979 ± 0.026,0.917,0.98401 ± 0.00017
C[N+]1(CCCCC[N+]2(C)CCCC2)CCCC1 [Pentolinium bitartrate],1.28 ± 0.5,1.0393 ± 0.0007,0.75,1.05 ± 0.052

# — the supplement of paper PMC7366291
